High-throughput results (PubChem)
VP16 counter: Gal4-VP16 reporter inhibition counter-screen | Drosophila S2 Gal4-VP16 UAS-luciferase, luminescence, 20 h | Potency, µM (top dose mostly 53.6 µM), inactives show at the top dose activity, negative = inhibition, actives largely listed as inhibitors | actives 3.5% (n = 310,000);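 also: Gal4-VP16 expression switched on by copper sulfate through the metallothionein promoter; % is scaled to controls: 0 for no effect and ±100 for the full control effect; nearly all actives have a fitted effect of over 50% in size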
Sfp inh: inhibitors of Bacillus subtilis Sfp phosphopantetheinyl transferase; Q9F4F7; Biochemical Sfp PPTase activity, qHTS; Potency, µM, inactives show largest response in the series, negative = inhibition, usual class: inhibitors; actives 3.5% (n = 310,000);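 also: the enzyme is Sfp with the accession as filed and its product quenches rhodamine fluorescence; 0% = enzyme reaction without inhibitor and -100% = no enzyme wells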
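Buffer: 50 mM Hepes-Na pH 7.6, 10 mM MgCl2, 0.01% Nonidet P-40, 0.01% BSA. Enzyme 15 nM, pre-exposed to compound 15 min; substrates then added and fluorescence change tracked over 30 min.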
ClpP mod: qHTS Assay for Activators of ClpP | purified B. subtilis ClpP, FRET peptide cleavage, 20 min | Potency, µM (doses to about 57.5 µM), for inactives: at the top dose activity change, negative = active | actives 1.9% (n = 340,000); active = well fitted falling curve with a large enough effect; inconclusive = small, poorly fitted or top-dose-only effect; inactive = no such curve, though single readings can be large or run the other way; also: the source files actives as falling curves though it sought activators and does not explain the sign; nearly all actives have a fitted effect of over 65% in size
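ClpP 10 microg/mL final, pH 8 Tris/KCl buffer with BSA, glycerol, Tween-20; compound pinned in; FRET-FV substrate; RT 20 min; Ex320/Em430; ΔFRET vs ADEP 5.8 microM, DMSO, no enzyme.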
RORgamma inh: ROR gamma (mouse) transcription inhibition; Potency, µM (series often up to 53.6 µM), inactives show at the top dose activity change, negative = inhibition, hits mostly inhibitors; AID 2551; actives 5.4% (n = 310,000); Drosophila S2 Gal4-RORgamma UAS-luciferase reporter, 20 h; also: % is scaled to controls: 0 for no effect and ±100 for the full control effect; nearly all actives have a fitted effect of over 60% in size
Target sequence (P51450 whole entry, looked up, the tested form may be a part): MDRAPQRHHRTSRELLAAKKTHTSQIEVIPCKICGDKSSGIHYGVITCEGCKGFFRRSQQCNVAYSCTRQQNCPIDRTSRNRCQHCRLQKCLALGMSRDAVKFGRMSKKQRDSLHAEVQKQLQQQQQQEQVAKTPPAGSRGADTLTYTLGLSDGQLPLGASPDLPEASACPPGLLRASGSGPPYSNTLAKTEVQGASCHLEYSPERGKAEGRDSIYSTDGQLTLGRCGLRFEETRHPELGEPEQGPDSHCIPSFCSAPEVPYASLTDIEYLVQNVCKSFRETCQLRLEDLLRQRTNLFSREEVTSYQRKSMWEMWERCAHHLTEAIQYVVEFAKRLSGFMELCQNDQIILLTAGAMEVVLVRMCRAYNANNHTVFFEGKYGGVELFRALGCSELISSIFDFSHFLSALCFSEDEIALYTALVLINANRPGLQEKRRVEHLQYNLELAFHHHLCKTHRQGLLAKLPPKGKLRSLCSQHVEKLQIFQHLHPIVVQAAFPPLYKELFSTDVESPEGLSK
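Stable Schneider cell line, Gal4 DNA-binding domain fused to ROR gamma, UAS-luciferase. Cmpd 1 hr RT → CuSO4 700 uM final → 20 hr RT → luciferase reagent 10 min → luminescence.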
Epigenetic derep: epigenetic control regulation, reporter derepression; murine LDR cells, GFP reporter derepression, 30 h; Potency, µM (series often up to 53.9 µM), for inactives: at the top dose GFP activation, most hits filed as activators; actives 0.2% (n = 280,000); also: % of control where 0% means no effect; nearly all actives have a fitted effect of over 60% in size
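GFP-positive cell count by laser-scanning cytometry (objects 20–120 um) after 30 h, 37 C compound exposure of murine LDR cells; reporter is CMV-GFP integrated at a silenced locus, inducible by HDAC or DNMT inhibitors.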
PINK1 modulator: PINK1 expression modulation; PINK1 immunofluorescence, high-content cytometry, 24 h; Potency, µM (top dose mostly 76.6 µM), for inactives: top-dose activation (PINK1 increase), usual class: activators; actives 0.2% (n = 410,000); AID 624263; active = well fitted activation curve with a large enough effect; inconclusive = small, poorly fitted or top-dose-only effect; cell line not stated here; also: % of control where 0% means no effect; nearly all actives have a fitted effect of over 65% in size
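Stable cell line, 250 cells/well, 12 h attachment; compounds pinned at 5 concentrations, 24 h; CCCP control. Fixed with nuclear dye, primary antibodies 12 h at 10 degrees C, secondary plus cell stain; laser-scanning cytometer read.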
Numbers without * were called inactive; ? = inconclusive; / = no result given; [ ] = remark or other dose. Only some compounds are listed: those with a hit (about 8.1% of all), similar ones and a draw of the others. Unless noted, calls follow the shape of the dose curve; as a rule, active = well fitted curve in the direction sought with a large enough effect; inconclusive = small, poorly fitted or top-dose-only effect, or another doubt; inactive = no such curve, though single readings can be large; an effect the other way counts as inactive or inconclusive. Potency is read from the fitted curve at half-maximal effect.

SMILES	VP16 counter	Sfp inh	ClpP mod	RORgamma inh	Epigenetic derep	PINK1 modulator
COc1ccc(OC)c(C2C(C(=O)c3ccccc3)=C(C)Nc3nc4ccccc4n32)c1 (stereo not drawn)	-11%	12%	-3%	7.1µM*	1%	7%
Cc1ccc(C(=O)c2oc3ccccc3c2NC(=O)c2nc(S(C)(=O)=O)ncc2Cl)cc1F	/	/	-2%	/	?	1%
Nc1nc2ccccc2n1C(=O)c1ccc(F)cc1	11µM*	15%	/	2.2µM*	3%	1%
COC(=O)CN1C(=O)S/C(=C/c2ccc(N3CCCCC3)o2)C1=O	5µM*	7.1µM*	5%	?	?	8.9µM*
Cc1[nH]nc(SCC(=O)N2CCCC2)c1[N+](=O)[O-]	4%[10 µM]	-5%	-1%	5%	2%	2%
CC(C)(C)c1cc(Br)ccc1OCC(=O)Nc1ncn[nH]1	18µM*	21%	1%	3.5µM*	-1%	-1%
CCOc1cccc(NC(=O)CSc2sc3c(O)cc(=O)[nH]c3c2C#N)c1	-2%	35µM*	/	4%	/	2%
O=C(c1cccc(F)c1F)N1CCOc2ccc(CN3CCN(Cc4ccccn4)CC3)cc2C1	/	/	/	/	/	0%
Cc1cc2ccccc2n1CCNC(=O)c1ccccc1F	/	/	-2%	/	2%	4%
CC(=O)c1cccc(NC(=O)Nc2sc3nc4n(c(=O)c3c2C)CCC(C)CC4)c1 (stereo not drawn)	/	/	-9%	/	1%	0%
C/C=C/C=C\C(=O)Nc1cccc(C2=NOC3(C2)C[C@@H](C(N)=O)N(C(=O)c2cc([N+](=O)[O-])cc([N+](=O)[O-])c2C)C3)c1 (stereo partly drawn)	0%	25µM*	0%	-13%	2%	0%
O=C(Nc1ccc2c(c1)OCCO2)c1cc(F)c(F)cc1Cl	/	8%	-1%	/	/	2%
CCN1CCCC1CNC(=O)c1ccc(Cc2nc3ccccc3[nH]2)cc1 (stereo not drawn)	/	/	/	/	-2%	/
Cc1c2c(c(O)c3c(O)cccc13)C(=O)O[C@H]2C1C(N(C)C)C(O)=C(C(N)=O)C(=O)[C@H]1O (stereo partly drawn)	-9%	?	/	8%	/	/
Cn1nnnc1SCCCNCc1cccc(OCc2ccc(F)cc2)c1	/	/	4%	/	0%	3%
COc1ccc(OC)c(C2C(C(=O)Nc3nc4ccccc4s3)=C(C)NC3=C2C(=O)CCC3)c1 (stereo not drawn)	?	4%	28µM*	?	0%	14%
CCCCSc1nnc(-c2ccccc2)c2ccccc12	13µM*	-8%	-2%	70%	0%	6%
CCOc1ccccc1-c1nnc2n1N=C(c1cc(OC)cc(OC)c1)CS2	16%	?	/	?	/	/
CCc1ccccc1NC(=O)c1cnc(N2CCCCC2)c2ccccc12	/	/	505%	/	1%	1%
Cc1ccc(/C=C2\SC(=S)N(CCCC(=O)Nc3ccc(O)cc3)C2=O)cc1	/	8%	/	0.05µM*	-1%	0%
Cc1cc(NC(=O)CSc2ncc(C(=O)Nc3ccc(C)c(C)c3)c(=O)n2C)no1	/	/	-7%	/	3%	-1%
Fc1cccc2sc(Nc3nnc(-c4ccccc4)o3)nc12	2.5µM*	-14%	1%	1.8µM*	-1%	4%
O=[N+]([O-])c1c(NCCCO)cc(N2CCN(Cc3ccc4c(c3)OCO4)CC2)c2nonc12	3.5µM*	0%	1%	5µM*	0%	-1%
O=C(/C=C/c1ccc(Cl)cc1Cl)NC(=S)Nc1ccc(CN2CCOCC2)cc1	4.5µM*	2%	-2%	3.5µM*	1%	24%
CCCCCCCC#Cc1ccccc1C(NC(=O)OC)C(C(=O)OC)C(=O)OC (stereo not drawn)	13%[10 µM]	16%	/	-4%[10 µM]	0%[10.1 µM]	/
CCOC(=O)c1sc(NC(=S)NC(=O)c2cccc(OC)c2)nc1C	?	?	-15%	8.9µM*	/	3%
Cc1cccc(C(=O)NNc2ncnc3c2cnn3-c2ccc(C)cc2C)c1	/	/	-2%	/	-1%	0%
